# Assay outcomes deposited in PubChem by National Center for Advancing Translational Sciences (NCATS).
# YjeE inh = inhibitors of E. coli YjeE (TsaE); P0AF67; purified YjeE enzyme, qHTS inhibition assay; Potency, µM; actives 0.05% (n = 71,000); AID 605
#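 Purified YjeE (10 uM) with BODIPY Texas Red-labeled ADP probe (2 uM); compounds pin-transferred, 15 min at room temperature. Binding inhibition read as decreased fluorescence polarization; ADP titration as control.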
# 15-hLO inh = inhibitors of human 15-lipoxygenase (ALOX15) | Potency, µM (doses to about 57.1 µM), for the others: at the top dose activity change, negative = inhibition, hits mostly inhibitors | actives 1.4% (n = 74,000) | P16050 | AID 887 | purified 15hLO-1, xylenol orange hydroperoxide absorbance; further: potency means the concentration at half of the fitted maximal effect; on the % scale 0 is the no-effect control and ±100 the full control effect; nearly all actives have a fitted effect of over 55% in size
# Target sequence (P16050 whole entry, looked up): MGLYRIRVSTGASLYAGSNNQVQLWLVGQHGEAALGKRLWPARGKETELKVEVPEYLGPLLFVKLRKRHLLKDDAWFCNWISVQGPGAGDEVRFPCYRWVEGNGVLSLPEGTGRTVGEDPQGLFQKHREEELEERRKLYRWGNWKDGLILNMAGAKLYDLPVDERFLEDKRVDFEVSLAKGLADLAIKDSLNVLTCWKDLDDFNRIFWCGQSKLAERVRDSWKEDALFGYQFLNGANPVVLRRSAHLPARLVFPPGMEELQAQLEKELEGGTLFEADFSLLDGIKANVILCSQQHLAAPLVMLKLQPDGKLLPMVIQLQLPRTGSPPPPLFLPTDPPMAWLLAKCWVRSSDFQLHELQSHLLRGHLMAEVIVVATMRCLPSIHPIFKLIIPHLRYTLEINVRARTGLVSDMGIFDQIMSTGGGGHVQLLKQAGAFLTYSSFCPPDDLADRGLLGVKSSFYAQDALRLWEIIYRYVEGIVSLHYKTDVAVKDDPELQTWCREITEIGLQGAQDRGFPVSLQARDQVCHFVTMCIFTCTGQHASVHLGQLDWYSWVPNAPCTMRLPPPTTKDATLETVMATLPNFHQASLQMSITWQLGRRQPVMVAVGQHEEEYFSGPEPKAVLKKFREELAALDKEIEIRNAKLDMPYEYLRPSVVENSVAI
#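 Inhibition is scored from a chromogenic endpoint. After 15 min enzyme-compound contact, arachidonic acid (50 uM final) reacts 6 min with 40 nM 15hLO-1 at room temperature, then Fe-XO reagent is added for 30 min and absorbance ratio recorded.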
# DNA Pol III inh = inhibitors of bacterial DNA polymerase III holoenzyme; AID 603; Potency, µM (series often up to 57.1 µM), inactives show at the highest dose activity change, negative = inhibition; actives 0.25% (n = 71,000); reconstituted DNA polymerase III holoenzyme replication, biochemical; further: potency means the concentration at half of the fitted maximal effect; on the % scale 0 is the no-effect control and ±100 the full control effect
#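 Reconstituted *E. coli* holoenzyme (0.35 nM Pol III, 1 nM beta, 154 nM SSB, 2 nM primase) was preincubated with compound for 15 min at RT. Synthesis on 1.4 nM ssM13Gori ran 35 min, then was stopped with PicoGreen/EDTA and read as dsDNA fluorescence.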
# BRCT inh red = disrupts BRCA1 BRCT binding to phosphoprotein, red fluorophore readout. BRCT-phosphopeptide binding, red fluorescence polarization. Potency, µM (series often up to 76.9 µM), for inactives: at the highest dose activity change, negative = inhibition, hits mostly inhibitors. actives 0.03% (n = 75,000); further: on the % scale 0 is the no-effect control and ±100 the full control effect
#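 Rhodamine-labelled pBACH1 10-mer (100 nM) bound to BRCT domain (100 nM) at pH 7.3; compounds incubated 12 min room temperature, polarization read. Free peptide defines full inhibition; unlabelled decapeptide titrated as control.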
# Tau fil binding = tau filament binding; P10636; recombinant tau filaments, thioflavin S fluorescence, 15 h; filaments grown with octadecylsulfate alongside compound; Potency, µM (doses to about 57.1 µM), for the others: at the top dose activity change, negative = inhibition; actives 2% (n = 71,000);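 further: potency means the concentration at half of the fitted maximal effect; on the % scale 0 is the no-effect control and ±100 the full control effect; actives lower thioflavin S fluorescence by blocking filaments or displacing dye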
#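 Thioflavine S fluorescence (ex 450, em 510 nm) reports filaments formed from 1 uM human tau plus 30 uM ODS over 15 h at 37 C (10 mM HEPES pH 7.4, 100 mM NaCl, 5 mM DTT); compounds displacing dye or blocking filaments lower signal.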
# BRCT PPI green = blocks human BRCA1 BRCT binding to phosphopeptide, green readout. Potency, µM (top dose mostly 76.9 µM), for inactives: at the highest dose activity change, negative = inhibition, actives largely listed as inhibitors. BRCA1 BRCT-phosphopeptide binding, green fluorescence polarization. P38398. actives 0.05% (n = 75,000);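 further: potency means the concentration at half of the fitted maximal effect; plate controls were peptide without protein for full effect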
#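 Fluorescence polarization: His-tagged BRCT (~35 kDa BRCA1 C-terminus, 250 nM) bound to 100 nM fluorescein-labeled phosphorylated 10-aa BACH1 peptide, pH 7.3 phosphate buffer with DTT and Tween 20. Compounds incubated 12 min at room temperature; inhibition read as lowered polarization.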
# An asterisk follows results filed as active; i = inactive; u = inconclusive; x = no result shown; ! = not confirmed by another sample; [ ] = another dose, or the depositor's remark. A selection: hits, their analogues and other compounds. The true share with any hit is near 3.1%. The call rests on the fitted dose curve; in most records, active means well fitted curve in the direction sought with a large enough effect; inconclusive means small, poorly fitted or top-dose-only effect, or another doubt; inactive means no such curve, though single readings can be large; an effect the other way counts as inactive or inconclusive.
SMILES,YjeE inh,15-hLO inh,DNA Pol III inh,BRCT inh red,Tau fil binding,BRCT PPI green
O=C(c1ccc(Cc2nc3ccccc3[nH]2)cc1)N1CCCCC1,x,-9.0%,x,-2.7%,x,0.5%
CCOCCCn1c(=N)c(C(=O)NCc2ccc3c(c2)OCO3)cc2c(=O)n3ccccc3nc21,i,4.8%,-2.9%,-0.2%,5.01µM*,-1.2%
O=C1c2ccccc2C(=O)c2c1ccc(N1C(=O)c3ccccc3C1=O)c2-c1c(N2C(=O)c3ccccc3C2=O)ccc2c1C(=O)c1ccccc1C2=O,i,x,0.3%[11.4 µM],x,u,x
Cc1ccc(N2CCN(C(=S)c3ccc(N(C)C)cc3)CC2)cc1,i,u,-2.6%,-1.1%,12.6µM*,-0.3%
O=c1c(-c2ccc(F)cc2)nc2cncnc2n1Cc1ccccc1,i,-9.6%,-6.2%,-4.2%,-14.5%,-2.5%
CCOC(=O)c1ccc(N2CSC3=C(C#N)C(c4cccs4)CC(=O)N3C2)cc1 (stereo not drawn),i,12.6µM*,3.4%,0.4%,3.8%,-0.4%
CC(C)NC(=O)N1CCCC2(CCN(C(=O)c3cc(C(F)(F)F)cc(C(F)(F)F)c3)CC2)C1,i,-0.2%,-5.4%,-1.3%,-11.1%,-1.3%
COc1ccc(C2C3=C(CC(C)(C)CC3=O)Oc3ncn(CC(C)C)c(=N)c32)cc1 (stereo not drawn),i,0.5%,-1.4%,-0.7%,3.98µM*,4.1%
CC(C)(C)C1CCC2(CC1)C(C#N)=C(SCC(=O)NC1CCCCC1)NC(=O)C2C#N (stereo not drawn),i,-10.0%,-6.5%,-0.8%,12.6µM*,-1.6%
CCCNC(=O)c1cc(-c2ccc(O)cc2)on1,i,5.7%,-3.9%,0.1%,-2.9%,-1.0%
CN(C)CCOc1nc(-c2ccccc2)nc2c1oc1ccccc12,i,13.8%,25.1µM*,-0.2%,64.5%,2.8%
Cc1nn(-c2ccccn2)c(C)c1Oc1ccccc1O,i,u,-1.1%,0.9%,-0.7%,0.9%
Clc1ccccc1-c1ccc(/C=N/n2cnnc2)o1,i,-4.9%,3.1%,-1.7%,-3.3%,-4.8%
C1CCN(CC[C@@H]2CCCCN2)CC1,i,0.1%[11.4 µM],-3.7%[11.4 µM],-2.7%[15.4 µM],1.3%[11.4 µM],0.1%[15.4 µM]
CC(=O)O[C@](C)(CCC=C(C)C)C1CC=C(C)CC1 (stereo partly drawn),x,12.6µM*,x,0.6%,x,-1.8%
Oc1cccc(O)c1O,i,12.6µM*,7.94µM*,-2.0%,-3.8%,8.8%
O=c1c(-c2ccc(F)cc2)nc2cncnc2n1Cc1ccc(F)cc1,i,7.2%,-7.5%,-0.4%,12.6µM*,-2.1%
CC(=O)C1=C(C)NC(SCC(=O)c2ccc(C)cc2)=C(C#N)C1c1ccco1 (stereo not drawn),i,12.6µM*,0.9%,-0.8%,217.4%,11.7%
O=C(c1cc(C(F)(F)F)cc(C(F)(F)F)c1)N1CCC2(CCCN(c3ncccn3)C2)CC1,i,-14.5%,-6.7%,-1.9%,-10.2%,-6.0%
COC(=O)CS,i,-4.7%,4.1%,-2.3%,5.6%,-0.8%
O=c1c2ccccc2sn1-c1ccc(S(=O)(=O)N2CCCC2)cc1,i,0.1µM*,-4.5%,-0.4%,0.7%,0.1%
Cc1nn2cc(-c3ccccc3)nc2s1,i,25.1µM*,-1.9%,-1.7%,4.4%,-2.3%
Cc1cccn2c(=O)c3cc(C(=O)NC(C)C)c(=N)n(Cc4ccncc4)c3nc12,i,-1.6%,-5.5%,0.6%,34.8%,-1.4%
O=c1[nH]c(=O)c2nc(Br)n(C3OC(CO)C(O)C3O)c2[nH]1 (stereo not drawn),x,13.7%,x,1.4%,x,-1.9%
CC1CN(c2nc3ccccn3c(=O)c2/C=C(\C#N)S(=O)(=O)c2ccccc2)CC(C)O1 (stereo not drawn),i,-11.0%,-3.9%,0.4%,20µM*,-2.0%
SMILES,YjeE inh,15-hLO inh,DNA Pol III inh,BRCT inh red,Tau fil binding,BRCT PPI green
CCOC(=O)c1cnn(-c2cccc(Cl)c2)c1N,i,1.5%,7.3%,-0.3%,-3.2%,-0.6%
CCOC(=O)C1=C(CSc2nc(C)ccc2C#N)OC(N)=C(C#N)C1c1cccc(OC)c1OC (stereo not drawn),i,20µM*,-5.0%,-1.4%,0.5%,22.5%
CC(C)NC(=O)Nc1cccs1,x,-23.1%,x,-0.6%,x,1.0%
CC(C)(C)OC(=O)[C@H]([C@@H]1N[C@@H](C(=O)O)C(C)(C)S1)N1C(=O)c2ccccc2C1=O,i,-1.9%[11.4 µM],4.9%[11.4 µM],-2.3%[15.4 µM],-3.6%[11.4 µM],-0.6%[15.4 µM]
COC(=O)c1cc(NCc2c(F)cccc2Cl)ccc1N1CCOCC1,i,15.8µM*,-8.4%,-3.3%,u,0.8%
COC1=CC(=O)C[C@@H](C)[C@@]12Oc1c(Cl)c(OC)cc(OC)c1C2=O,i,x,-2.6%,x,u,x
Cc1ccc2c(c1C)NC(C(=O)O)C1CC=CC21 (stereo not drawn),i,u,25.1µM*,-24.9%,3.16µM*,-18.9%
O=C(O)[C@@H]1CCCN1,i,-1.7%[11.4 µM],-0.8%[11.4 µM],0.4%[15.4 µM],10.5%[11.4 µM],0.4%[15.4 µM]
NC(N)=NCCCCN=C(N)N,i,u,-1.2%,-1.4%,31.6µM*!,-2.6%
O=C(NCc1ccco1)c1cc2nc(C3CC3)cc(C(F)(F)F)n2n1,i,0.9%,-4.3%,-0.4%,-7.9%,0.9%
CCOC(=O)c1[nH]cc(-c2ccccc2)c1N1CCOCC1,i,25.1µM*,-0.9%,-0.7%,-5.1%,0.1%
O=c1cc[nH]c(=S)[nH]1,x,6.3%,x,-1.2%,x,0.8%[3.08 µM]
CNC1=C(Br)C(=O)c2ccncc2C1=O,i,-15.1%,-12.7%,-0.1%,15.8µM*,-1.7%
Cc1cccc2cc(CN(CCCO)C(=O)Nc3ccc(Cl)cc3)c(=O)[nH]c12,i,-22.2%,0.5%,-0.7%,27.3%,1.4%
Nc1ccc(N2CCCCC2)cc1N1CCCCC1,i,u,-7.7%,0.3%,7.94µM*,2.1%
C=CCn1c(N)c(C(=O)NCC2CCCO2)c2nc3ccccc3nc21 (stereo not drawn),i,-9.5%,-0.3%,-1.3%,48.6%,-1.2%
